This passage reports residual activity results from ChEMBL document CHEMBL2218924, “A broad activity screen in support of a chemogenomic map for kinase signalling research and drug discovery” (Biochem J, 2013).

Experiment [1] has as its target Serine/threonine-protein kinase 33 (Homo sapiens) (UniProt Q9BYT3). The following applies: at 1 µM.
Experiment [2] has the same target. The settings on record: at 10 µM.
Experiment [3] deals with Serine/threonine-protein kinase PLK2 (Homo sapiens) (UniProt Q9NYY3). The settings on record: at 1 µM.
Experiment [4] has the same target. The following applies: at 10 µM.
The target of experiment [5] is Tyrosine-protein kinase SYK (Homo sapiens) (UniProt P43405). The following applies: at 1 µM.
Experiment [6] has the same target. The settings on record: at 10 µM.
The target of experiment [7] is T1, Mitogen-activated protein kinase kinase kinase 7 (Homo sapiens) (UniProt O43318).
T1 sequence (whole entry): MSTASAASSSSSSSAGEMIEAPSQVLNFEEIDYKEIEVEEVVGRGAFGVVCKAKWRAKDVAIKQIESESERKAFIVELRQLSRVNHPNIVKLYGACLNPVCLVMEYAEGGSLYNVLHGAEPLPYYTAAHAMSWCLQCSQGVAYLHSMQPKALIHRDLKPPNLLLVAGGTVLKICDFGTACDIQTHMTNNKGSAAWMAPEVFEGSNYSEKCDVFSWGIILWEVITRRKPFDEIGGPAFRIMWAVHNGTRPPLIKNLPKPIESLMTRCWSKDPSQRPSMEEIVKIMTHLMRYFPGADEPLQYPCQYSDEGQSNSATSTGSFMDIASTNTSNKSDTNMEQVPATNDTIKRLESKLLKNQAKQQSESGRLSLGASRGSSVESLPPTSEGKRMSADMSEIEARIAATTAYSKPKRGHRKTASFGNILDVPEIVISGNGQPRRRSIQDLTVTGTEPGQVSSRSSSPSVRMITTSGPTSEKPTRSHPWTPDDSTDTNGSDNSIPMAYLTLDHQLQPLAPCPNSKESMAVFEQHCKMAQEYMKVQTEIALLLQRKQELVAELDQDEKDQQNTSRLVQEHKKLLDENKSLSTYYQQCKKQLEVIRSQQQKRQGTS
The settings on record: at 1 µM.

Experiment [8] deals with T1, Mitogen-activated protein kinase kinase kinase 7 (Homo sapiens). The settings on record: at 10 µM.
The target in experiment [9] is T2, Serine/threonine-protein kinase TAO1 (Homo sapiens) (UniProt Q7L7X3).
T2 sequence (whole entry): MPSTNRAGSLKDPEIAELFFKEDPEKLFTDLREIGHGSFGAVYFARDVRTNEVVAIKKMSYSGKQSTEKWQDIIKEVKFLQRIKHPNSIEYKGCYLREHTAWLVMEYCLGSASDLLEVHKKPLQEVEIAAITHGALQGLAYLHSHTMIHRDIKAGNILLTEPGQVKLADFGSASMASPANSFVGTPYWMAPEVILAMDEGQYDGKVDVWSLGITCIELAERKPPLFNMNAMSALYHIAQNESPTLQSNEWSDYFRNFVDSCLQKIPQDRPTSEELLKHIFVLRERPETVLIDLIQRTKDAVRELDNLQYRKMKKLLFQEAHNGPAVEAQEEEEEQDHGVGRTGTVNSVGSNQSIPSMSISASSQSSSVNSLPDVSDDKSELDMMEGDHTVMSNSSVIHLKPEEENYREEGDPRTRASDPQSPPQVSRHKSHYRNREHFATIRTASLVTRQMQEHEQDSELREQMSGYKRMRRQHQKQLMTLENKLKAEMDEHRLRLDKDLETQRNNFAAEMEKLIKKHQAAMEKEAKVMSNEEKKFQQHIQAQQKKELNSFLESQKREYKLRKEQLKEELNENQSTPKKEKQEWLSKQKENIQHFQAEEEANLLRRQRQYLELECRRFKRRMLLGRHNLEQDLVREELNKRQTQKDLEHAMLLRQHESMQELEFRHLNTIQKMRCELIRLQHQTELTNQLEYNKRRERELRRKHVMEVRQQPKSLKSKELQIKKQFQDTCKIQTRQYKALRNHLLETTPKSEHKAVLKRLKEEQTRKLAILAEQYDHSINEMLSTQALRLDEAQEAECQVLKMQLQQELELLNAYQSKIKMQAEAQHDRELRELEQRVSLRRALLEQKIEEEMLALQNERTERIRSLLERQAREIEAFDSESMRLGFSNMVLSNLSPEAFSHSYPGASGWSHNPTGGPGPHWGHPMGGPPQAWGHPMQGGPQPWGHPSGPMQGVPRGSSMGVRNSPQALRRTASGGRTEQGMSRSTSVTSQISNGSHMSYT
The settings on record: at 1 µM.

Experiment [10] deals with T2, Serine/threonine-protein kinase TAO1 (Homo sapiens). The following applies: at 10 µM.

SMILES strings stand for the structures.

Sequence of Serine/threonine-protein kinase 33 (Homo sapiens) (Q9BYT3 whole entry, looked up): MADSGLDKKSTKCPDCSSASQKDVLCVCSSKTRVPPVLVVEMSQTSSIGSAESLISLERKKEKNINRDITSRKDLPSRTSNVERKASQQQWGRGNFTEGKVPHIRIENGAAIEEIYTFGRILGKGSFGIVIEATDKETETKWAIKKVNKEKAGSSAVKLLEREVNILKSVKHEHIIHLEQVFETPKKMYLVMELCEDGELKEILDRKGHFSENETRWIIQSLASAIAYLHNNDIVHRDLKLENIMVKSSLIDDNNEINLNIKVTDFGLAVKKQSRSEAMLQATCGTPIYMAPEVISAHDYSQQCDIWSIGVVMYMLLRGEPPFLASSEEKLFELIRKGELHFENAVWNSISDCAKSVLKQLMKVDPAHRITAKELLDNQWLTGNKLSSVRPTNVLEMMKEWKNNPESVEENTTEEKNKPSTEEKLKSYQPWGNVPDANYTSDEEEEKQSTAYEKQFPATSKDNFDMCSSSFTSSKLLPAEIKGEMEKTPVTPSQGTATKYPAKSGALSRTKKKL
Sequence of Serine/threonine-protein kinase PLK2 (Homo sapiens) (Q9NYY3 whole entry, looked up): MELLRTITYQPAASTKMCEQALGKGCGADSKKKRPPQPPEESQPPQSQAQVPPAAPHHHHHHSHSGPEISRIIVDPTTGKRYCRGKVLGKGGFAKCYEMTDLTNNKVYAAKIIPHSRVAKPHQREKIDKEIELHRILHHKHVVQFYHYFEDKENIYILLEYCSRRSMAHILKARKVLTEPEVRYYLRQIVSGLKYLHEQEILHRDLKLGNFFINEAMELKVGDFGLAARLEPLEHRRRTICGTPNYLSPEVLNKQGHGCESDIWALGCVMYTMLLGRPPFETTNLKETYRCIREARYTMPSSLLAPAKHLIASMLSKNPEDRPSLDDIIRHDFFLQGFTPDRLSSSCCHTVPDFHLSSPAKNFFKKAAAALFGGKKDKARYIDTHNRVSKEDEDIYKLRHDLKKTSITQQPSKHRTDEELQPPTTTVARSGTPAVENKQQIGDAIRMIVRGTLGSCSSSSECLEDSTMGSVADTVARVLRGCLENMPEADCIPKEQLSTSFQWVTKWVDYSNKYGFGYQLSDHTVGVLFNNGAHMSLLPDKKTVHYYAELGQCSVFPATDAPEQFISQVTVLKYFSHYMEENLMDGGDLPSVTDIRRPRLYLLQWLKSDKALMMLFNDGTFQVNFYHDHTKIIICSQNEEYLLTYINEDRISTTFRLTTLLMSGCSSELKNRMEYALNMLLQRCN

On to `O=C1c2ccccc2-c2nc3nnnn3nc21`, for which the residual activity is 103% in experiment [1], 100% in experiment [2], 73% in experiment [3] and 34% in [4].
For the molecule `CC(C)[C@H](CO)Nc1nc(Nc2cccc(Cl)c2)c2ncn(C(C)C)c2n1`, the residual activity was 89% in experiment [1]; 53% in [2]; 101% in experiment [3]; 86% in [4]; 102% in experiment [5]; 60% in [6]. In addition, the residual activity in experiment [7] was determined as 73%; in experiment [8], 20%; in experiment [9], 82%; in experiment [10], 26%.
As for `N/C(=N\[N+](=O)[O-])N/N=C\c1ccc(-c2cccc([N+](=O)[O-])c2)o1`, the residual activity in [3] came out at 99%; in experiment [4], 98%; in experiment [8] it was 89%; in experiment [9] it was 91%; in experiment [10], 88%.
Take `O=[N+]([O-])/C=C/c1ccc2c(c1)OCO2`: the residual activity in [1] was 93%; in [2], 89%; in [3], 102%; in [4], 102%; in [5], 123%; in experiment [6] it was 82%. Besides, the residual activity in experiment [7] was 92%; in [8], 90%; in experiment [9], 101%; in experiment [10] it was 98%.
In the case of `COC(=O)[C@@]1(O)C[C@H]2O[C@]1(C)n1c3ccccc3c3c4c(c5c6ccccc6n2c5c31)C(=O)NC4`, the residual activity in experiment [1] is 7%; in [2], 0%; in experiment [4] it was 36%; in experiment [5] it was 1%; in [6], 2%; in [7], -1%. For the same molecule, the residual activity in experiment [8] was -5%; in [9], 5%; in experiment [10], 3%.
Turning to `COc1cc2ncnc(Nc3ccc(OCc4ccccc4)cc3)c2cc1OC`, the residual activity turned out to be 100% in experiment [1]; 105% in [2]; 108% in experiment [3]; 105% in [4]; 116% in experiment [5]; 82% in experiment [6]. Further, the residual activity in experiment [7] came out at 99%; in [8], 96%; in experiment [9], 108%; in [10] it was 91%.
As to `CC(C)(C)c1cc(C=C(C#N)C#N)cc(Br)c1O`, the residual activity in experiment [1] stood at 110%; in [2], 108%; in experiment [4], 67%; in [5], 128%; in experiment [7], 104%; in experiment [8] it was 103%. Moreover, the residual activity was 112% in experiment [9] and 70% in experiment [10].
On to `O=c1[nH]c2ccccc2n1C1CCN(Cc2ccc(-c3nc4cc5[nH]cnc5cc4nc3-c3ccccc3)cc2)CC1`, for which the residual activity in [1] came to 100%; in experiment [2], 95%; in experiment [3] it was 91%; in experiment [4] it was 92%; in experiment [5], 125%; in experiment [6] it was 76%. In addition, the residual activity turned out to be 97% in experiment [7], 96% in [8], 102% in experiment [9] and 65% in experiment [10].
With `c1cc(-c2cnn3cc(-c4ccc(OCCN5CCCCC5)cc4)cnc23)ccn1`, the residual activity in experiment [3] is 82%; in experiment [4], 85%; in experiment [6] it was 59%; in experiment [7], 57%; in experiment [8], 13%.
On to `C[S+]([O-])c1ccc(-c2nc(-c3ccc(F)cc3)c(-c3ccncc3)[nH]2)cc1` (stereo unspecified), for which the residual activity in experiment [1] was 106%; in experiment [2], 109%; in experiment [3], 116%; in [4] it was 103%; in [5] it was 112%; in experiment [6] it was 101%. The residual activity in experiment [7] came to 106%; in experiment [8], 101%; in [9], 100%; in experiment [10], 77%.
As to `CCc1nc(-c2ccc(OC)cc2)[nH]c1-c1ccncc1`, the residual activity in experiment [1] turned out to be 105%; in experiment [2], 100%; in experiment [3], 112%; in [4] it was 100%; in experiment [5], 113%; in [6], 107%.
In the case of `O=C1Nc2ccc3ncsc3c2/C1=C/c1c[nH]cn1`, the residual activity in experiment [1] came out at 62%; in experiment [2] it was 25%; in experiment [3], 49%; in [4], 17%; in [5] it was 101%; in experiment [6], 53%. In addition, the residual activity in experiment [7] worked out at 16%; in experiment [8] it was 1%; in experiment [9], 11%; in [10], 0%.
As for `O=C1NC(=O)c2c1c1c3ccccc3n3c1c1c2c2ccccc2n1C1CCC3O1`, the residual activity in experiment [5] worked out at 90%; in [6] it was 80%; in experiment [7], 88%; in experiment [8], 89%; in experiment [9], 75%; in [10] it was 69%.
With `CCn1cnc2c(Nc3cccc(Cl)c3)nc(N[C@@H]3CCCC[C@@H]3N)nc21`, the residual activity came out at 87% in experiment [1]; 42% in experiment [2]; 92% in experiment [3]; 54% in experiment [4]; 99% in experiment [5]; 57% in [6]. Moreover, the residual activity in experiment [7] is 89%; in [8], 65%; in experiment [9], 68%; in experiment [10], 15%.
In the case of `COc1ccc2c(c[n+](C)c3c4cc5c(cc4ccc23)OCO5)c1OC`, the residual activity came to 97% in experiment [1]; 92% in [2]; 71% in experiment [4]; 132% in experiment [5]; 82% in [6]; 92% in experiment [7]. Also, the residual activity is 94% in experiment [8] and 87% in experiment [10].
As for `COc1cc(OC)c(/C=C2\C(=O)Nc3ccccc32)c(OC)c1`, the residual activity came to 92% in experiment [1]; 92% in [2]; 100% in [3]; 92% in experiment [4]; 102% in [5]; 96% in experiment [6]. Further, the residual activity in experiment [7] was found to be 92%; in experiment [8], 81%; in experiment [9], 95%; in experiment [10] it was 83%.
For `COc1ccc2c(c1)/C(=C/c1cnc[nH]1)C(=O)N2`, the residual activity in [2] was 53%; in [7] it was 75%; in experiment [8], 21%; in experiment [9] it was 41%; in [10], 7%.
